Test results taken from ChEMBL document CHEMBL3988442, “University of Dundee, Small-Polar-MMV Screening Library” (2021).

molecular target: AMP-activated protein kinase, AMPK (Homo sapiens) (UniProt P54646+O43741+P54619+Q9UGJ0+Q9Y478+Q13131+Q9UGI9); assay: AMP-dependent Kinase enzyme assay. An in vitro enzyme assay that detects ADP turnover that is directly proportional to AMPK activity. This uses naive AMPK that is activated during the assay with MK-8722; format: functional; set-up: scale not given: direction of the effect not stated beside the values; details: 30 µM

| SMILES | Percent Effect |
| --- | --- |
| O=C(c1nc(=O)[nH]c2ccccc12)N1CCCC(CC2CC2)(C(=O)O)C1 (stereo not given) | -0.821% |
| CS(=O)(=O)NCC1CCCN(Cc2ccccc2F)C1 (stereo not given) | -6.5% |
| C=C(C)COc1cccc(CNCc2nc3ccccc3c(=O)[nH]2)c1 | 1.56% |
| Cc1cc(CNCC2(O)CCOCC2)ccc1F | -5.64% |
| Cc1cc(O)n2nc(C3CCN(C(=O)c4ccccn4)CC3)cc2n1 | 6.67% |
| CN(Cc1csc(-c2cccs2)n1)Cc1cccnc1N | 3.93% |
| CCCn1ncc(C(=O)N2CCCC(OCc3ccccn3)C2)c1C (stereo not given) | -1.18% |
| Cc1nnc(CN(C)CC(=O)NCCc2ccc(F)cc2)n1C | 5.73% |
| Cc1cnn(CCCNC(=O)NCCC(=O)Nc2ccccc2)c1 | 11.1% |
| O=C(Cn1[nH]c2ccccc2c1=O)N1CCCC(CC2CC2)(C(=O)O)C1 (stereo not given) | -3.39% |
| Cc1cc(Cl)c(C)c(S(=O)(=O)N2CCN(Cc3ccncc3)CC2)c1Cl | -2.88% |
| Cc1cc(C)n(C2CN(Cc3nc4cc(Cl)ccc4n3C)C2)n1 | 3.42% |
| Cc1cc(C)c2[nH]c(C(=O)NCCN3CCCC3=O)c(C)c2c1 | 13.3% |
| O=C(NCc1csc2ccc(Cl)cc12)c1cc2n(n1)CCNC2 | 10.6% |
| COc1cccc(CN(C)Cc2c(C)noc2C)c1OC | 18.1% |
| CN(Cc1ccccc1F)Cc1cc2c(cc1Br)OCCO2 | -3.17% |
| CCN(Cc1ccoc1)c1ncc(S(N)(=O)=O)s1 | -1.73% |
| COCCN(CCOC)C(=O)c1cnn(C)c1-n1c(C)ccc1C | -1.28% |
| O=C(Cn1ccnc1)N1CC[C@H](Oc2cccc(F)c2)[C@@H](O)CC1 | 8.87% |
| CCOc1ccccc1CN(C)C(=O)CN1C(=O)OC[C@@H]1C(C)C | 5.19% |
